# The full ranking holds about 33,000 sequences; the median of “E-score (-0.5 to 0.5)” is about -0.016, and the highest 2% start at about 0.3. Shown is part of a subset that was picked to be rich in the highest values.
# Target: T1, Yer184c (UniProt P39961)
# T1 sequence: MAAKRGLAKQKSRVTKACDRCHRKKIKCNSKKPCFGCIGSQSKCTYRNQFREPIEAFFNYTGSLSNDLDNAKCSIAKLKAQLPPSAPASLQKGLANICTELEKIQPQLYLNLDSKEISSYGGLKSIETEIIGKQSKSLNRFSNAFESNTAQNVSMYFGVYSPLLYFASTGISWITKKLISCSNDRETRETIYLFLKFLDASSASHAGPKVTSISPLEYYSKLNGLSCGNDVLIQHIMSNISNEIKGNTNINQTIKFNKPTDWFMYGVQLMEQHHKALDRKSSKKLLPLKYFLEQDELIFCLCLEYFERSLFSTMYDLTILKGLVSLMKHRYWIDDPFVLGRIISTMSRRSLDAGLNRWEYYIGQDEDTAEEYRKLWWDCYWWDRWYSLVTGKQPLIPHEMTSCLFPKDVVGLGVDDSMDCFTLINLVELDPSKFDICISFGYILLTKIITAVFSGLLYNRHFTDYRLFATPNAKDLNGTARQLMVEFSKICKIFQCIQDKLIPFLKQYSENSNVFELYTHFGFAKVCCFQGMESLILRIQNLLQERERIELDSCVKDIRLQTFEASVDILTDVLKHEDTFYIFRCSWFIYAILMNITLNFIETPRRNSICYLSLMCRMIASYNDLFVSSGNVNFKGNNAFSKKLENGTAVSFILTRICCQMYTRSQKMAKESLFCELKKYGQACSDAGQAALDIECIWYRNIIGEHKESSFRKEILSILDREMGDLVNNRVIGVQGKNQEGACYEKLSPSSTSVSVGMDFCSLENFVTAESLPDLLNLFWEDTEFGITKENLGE
# Assay: PBM E-score (8-mer binding enrichment) (E-score (-0.5 to 0.5)); higher = stronger / more preferred TF binding
# Conditions: protein concentration: 100 nM; construct: GST-full length
# Experimental: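 Universal 'all 10-mer' protein binding microarrays (Agilent AMADID 015681) probed with GST-tagged S. cerevisiae TFs (full-length or DBD) made by in vitro transcription/translation (PURExpress), about 100-200 nM. Bound TF was detected with fluorescent anti-GST. Each ungapped 8-mer (which stands for itself and its reverse complement) is scored by the PBM enrichment score (E-score), a modified Wilcoxon-Mann-Whitney statistic from -0.5 to +0.5, computed with the Universal PBM Analysis Suite. Scale: above 0.35 generally sequence-specific binding.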
row,Sequence,PBM E-score
1,GGTATAAA,0.16
2,GCGAACAA,0.246
3,AGGGACCG,-0.165
4,CCGGCACG,0.288
5,CGATTCAA,-0.0538
6,GTGGCCAA,-0.156
7,AGTAGGTC,-0.225
8,GCCCAGTA,-0.14
9,CTCGGCCA,0.204
10,CGGGGAGC,-0.0385
11,ACTTCCGC,0.166
12,GCTATCCC,-0.16
13,ATTAACCG,0.335
14,ACCGGAGG,0.144
15,ATCCGTTC,0.29
16,AACACCGC,-0.13
17,AGAACAAT,0.174
18,AGCCGAAT,0.392
19,TAGCCGAA,0.276
20,AATTCCGG,0.387
21,ACGCAATA,0.135
22,GATTGATA,0.0572
23,CAGCGTTA,-0.141
24,GGATCCGA,0.242
25,CATACCAC,0.0462

row,Sequence,PBM E-score
1,CCAGCTAA,-0.204
2,ACTGCAAA,0.0905
3,AACGGAAA,0.408
4,ATCCCCGG,0.185
5,AAATAAAT,0.34
6,CTTCCGAC,0.173
7,GCCGGACA,0.36
8,CAAGGAAA,-0.0602
9,CTGAAATC,0.0356
10,CCGGATCG,0.352
11,CGGATAAC,0.34
12,CGGTGGTC,-0.0197
13,CGGGTTGC,0.118
14,AAACGAGG,-0.124
15,AGAGAACG,0.0412
16,AAGAGAAT,0.0316
17,TACCTCAA,-0.122
18,ACAACGTC,-0.0597
19,CCGGCGGC,0.291
20,ACGGGATC,0.0948
21,CCACAAGA,0.0207
22,TCCGAAGA,0.376
23,AATCGGAA,0.374
24,TCACGGAA,0.341
25,CTTCTGAC,-0.218

row,Sequence,PBM E-score
1,ATTCGGCG,0.282
2,ACTTCGGG,0.0741
3,AGACGGAA,0.277
4,CACCGAAC,0.143
5,CTTTAAAC,-0.052
6,CCGAATTA,0.231
7,ACGGCATC,0.0862
8,TAGACCTA,-0.0542
9,CGCCACCG,-0.156
10,ACTTGCCG,0.142
11,GCCCGCAC,-0.0678
12,GAACTCAA,0.0685
13,CCGGAATC,0.336
14,GATTCCGC,0.0917
15,CGGATCAC,0.277
16,AGAGTAAC,0.0419
17,GCCTTAAC,-0.171
18,CCTGAAAC,0.15
19,ATTCCGTA,0.322
20,CCGGGTAC,0.117
21,CCCGTTAA,-0.0453
22,CCTGCATA,-0.105
23,ATTTTCCA,0.178
24,AGTTCTAT,-0.0389
25,GCGGCGCC,0.299

row,Sequence,PBM E-score
1,CGGAGCGA,0.332
2,ATATATAT,0.336
3,AGTACTAG,0.0969
4,ACGGTTGC,-0.129
5,GGATAAAA,0.248
6,CCAGCTTC,-0.0253
7,ACCACGAT,-0.0131
8,AAGCGCTC,0.0112
9,CACCCGGA,0.237
10,AACAACGG,0.175
11,AACCGGTG,0.214
12,CGGCTCAG,0.337
13,CGCCGAGC,0.344
14,AAGCTCCG,0.339
15,CATCCGAC,0.247
16,CGCCGAAA,0.293
17,ATGCCGCA,0.124
18,ATCCTATG,-0.0991
19,TTCCGAAA,0.37
20,TAAGCCGA,0.369
21,CGTCCCCC,-0.275
22,CAGTATAC,-0.0142
23,GGCTGAAC,0.0871
24,CAGCCGCA,-0.134
25,AGGAAATC,0.0763

row,Sequence,PBM E-score
1,CAAGTGCC,-0.126
2,CCTCCGGA,0.337
3,TATCGGCA,0.213
4,GAGCCGGA,0.328
5,AACGGAAC,0.333
6,AGAGGGGA,-0.286
7,GCGGAATA,0.205
8,GCGCCGGA,0.355
9,GGGCAAGA,0.106
10,ATTCCGGC,0.393
11,AATCCGGG,0.269
12,ATTTTCGC,0.111
13,GTAACGGA,0.304
14,GCAGGACA,0.11
15,CCGTCCAG,0.122
16,CCTAAGTA,0.106
17,ATATACAA,0.219
18,GGTCCGCA,0.151
19,AAGCCGGT,0.258
20,CGCAGTGC,-0.204
21,CATCTGCA,-0.0527
22,CGACCACA,-0.136
23,AGTCCGGC,0.289
24,GCGGGGAA,-0.0187
25,CTGGCTGC,-0.198

row,Sequence,PBM E-score
1,GCCCGGAA,0.359
2,AATCCTCA,-0.0565
3,ACGGATCC,0.288
4,CCGTGCCG,0.312
5,AGCTAGAT,-0.104
6,CCGCCGCC,0.0576
7,GAATCCCA,-0.0522
8,GCCGGAGA,0.29
9,AATACCGC,0.0781
10,CTCGGCGC,0.357
11,ATACCGAT,0.11
12,CCATCTAC,-0.15
13,ACTATATA,0.19
14,CTCTTCAA,-0.129
15,CTCTAGTC,-0.244
16,GTAAGCGA,0.00236
17,CAATCCGA,0.184
18,TACGGCAA,0.158
19,ATGCCGAA,0.408
20,ATTTTTCA,0.169
21,CGGCTAGA,0.306
22,AAGCAGAC,-0.195
23,CCGATGCA,0.157
24,ATTTCCGA,0.359
25,GTGGCCAC,-0.0584

row,Sequence,PBM E-score
1,GCCGGTAA,0.346
2,ATCGCGGA,-0.00991
3,AGCTTTCG,0.105
4,AACAACGA,0.112
5,TCGTGTCA,-0.0881
6,CTCAAAGC,0.114
7,ACACTCGC,0.0547
8,ATTCCCGG,0.384
9,CGGATAAG,0.217
10,CCGAATGA,0.321
11,ATAATAAA,0.276
12,CCTCCCCG,-0.0343
13,AGTATCCC,-0.0953
14,ACGCCGAC,0.198
15,CCGGGGAA,0.267
16,CCGGATTA,0.352
17,GCCGAGCC,0.34
18,ACTAAGAT,0.154
19,AATATCAT,0.142
20,CTACCGGC,0.0792
21,AATCCTGA,0.0482
22,CCGGGTAA,0.348
23,CGCTTATA,0.0756
24,GGGGGGAC,-0.445
25,CGCATGAA,0.0183

row,Sequence,PBM E-score
1,CACTGCGA,-0.0568
2,CACGGAAC,0.349
3,ATCCGGGC,0.363
4,TCCCGGCA,0.256
5,CCGAATAA,0.346
6,ATTCGCCG,0.334
7,CCGCGGAC,0.295
8,AGCTGAGG,-0.11
9,CACGGAAA,0.345
10,GATGGATA,0.0331
11,CGAGCTCC,0.0493
12,AATCGGGA,0.0709
13,AAACGGTA,0.163
14,CACAGAAC,-0.13
15,ACATACCA,-0.12
16,AGCGGAAC,0.194
17,GCGGCCGC,0.261
18,AGCTCCGA,0.251
19,CTGCCGAA,0.297
20,CGGGAAAG,0.138
21,ACGGAACT,0.197
22,CAAGCGTC,-0.0502
23,GAGCATCC,-0.111
24,ATCAGCAG,0.0226
25,CGCCATGA,-0.155

row,Sequence,PBM E-score
1,GTCTTTCA,-0.0723
2,ACTTCTCG,0.17
3,CATTGTGA,-0.164
4,CGACAGTC,-0.182
5,CCGAGCGA,0.244
6,AATGTCCG,0.283
7,CGTAGCTC,-0.0585
8,ACGGGCTG,-0.045
9,TTAGGAAA,0.146
10,GGGCCGAC,0.132
11,ACAGCCCA,-0.0828
12,AGATCATC,0.0775
13,AGGCGATG,-0.0512
14,AGCCGCGA,0.133
15,CATTAGGG,-0.12
16,ACGGCTGC,0.0869
17,AAAGCTTT,0.237
18,GATCGGAA,0.279
19,ACAGTTAT,-0.0291

# — the supplement of paper PMC3334620
